Laboratory results taken from publication PMC4552634, “A New Set of Chemical Starting Points with Plasmodium falciparum Transmission-Blocking Potential for Antimalarial Drug Discovery” (PLoS ONE, 2015).
Where two headings read alike, the source gives them in different places. Among all 13,000 compounds or so, about 3,200 (25%) showed an effect of 50% or more. This is one part of the list.

System: P. falciparum stage V gametocytes
Parameters: BacTiter-Glo ATP luminescence viability of purified stage V gametocytes in 384-well plates, per cent inhibition versus DMSO
Conditions: 48 h, 5 µM, inhibitor

Compound | % Inhibition [%] | % Inhibition (% Inhibition) [%]
O=C(Nc1cc(=O)[nH]c2nc(-c3ccccc3)nn12)C1CCCCC1 [TCMDC-125474] | 2.661 | 
Nc1cccc(CNCc2cccc(-c3cccc(-c4nc5ccccc5[nH]4)c3)c2)c1 [TCMDC-132942] | -10.95 | 
O=C(Nc1cccc(OC2CCN(Cc3ccccc3)CC2)c1)c1ccc([N+](=O)[O-])cc1 [TCMDC-139543] | 0.689 | 
Cc1cc(NCCc2ccccc2)nc(/N=C(\N)Nc2cccc(F)c2)n1 [TCMDC-138373] | 55.97 | 
O=c1cc(NCCC(CNCc2ccc(Br)o2)NCc2cc(Br)cc(Br)c2)[nH]c2ccccc12 (centres unmarked) [TCMDC-140348] | 17.71 | 
CC1(C)NC(N)=NC(=N)N1OCCCO [TCMDC-131559] | -1.825 | 
CCC(C(=O)Nc1cc(=O)[nH]c2nc(-c3ccco3)nn12)c1ccccc1 (centres unmarked) [TCMDC-125323] | -11.89 | 
COc1ccc(F)cc1-c1ccccc1CNC(=O)CN(C)S(=O)(=O)c1cc(C)cc(Cl)c1C [TCMDC-132302] | 82.24 | 
NS(=O)(=O)CCc1cccc(Nc2nccc(-c3c(-c4cccc(NC(=O)c5c(F)cccc5F)c4)nn4ccccc34)n2)c1 [TCMDC-135791] | -73.1 | 
CC(=O)Nc1ncc(C(=O)Nc2ccc(-c3cccc(-c4nc5ccc(C(F)(F)F)cc5[nH]4)c3)cc2)s1 [TCMDC-136919] | -27.65 | 
Nc1ncc(-c2ccccc2)cc1-c1cccc2ncccc12 [TCMDC-133415] | 19.97 | 
CC(C)=CCc1c(-c2ccc(O)cc2O)oc2c3c(cc(O)c2c1=O)OC(C)(C)C=C3 [TCMDC-124149] | 26.1 | 
CCN(c1cc(C)nc(Nc2ccc(Cl)cc2)n1)[C@H]1CCN(Cc2ccccc2)C1 [TCMDC-132205] | -28.73 | 
CC(CNc1ccnc(Nc2ccc3[nH]c(=O)[nH]c3c2)n1)c1ccccc1 (centres unmarked) [TCMDC-136806] | -16.39 | 
CCOc1cc(CNCCCCCCNCc2cc(OCC)c(OCC)c3ccccc23)c2ccccc2c1OCC [TCMDC-137939] | 106 | 
CCNc1cc(C(=O)N[C@@H](Cc2ccccc2)[C@H](O)CNC2(CC(C)C)CC2)cc(N2CCCCS2(=O)=O)c1 [TCMDC-135258] | -2.163 | 
CC1CN(Cc2cccc(-c3ccc(-c4nc5cc(F)ccc5[nH]4)cc3)c2)CC(C)O1.O=C(O)C(F)(F)F (stereo not drawn) [TCMDC-133818] | 13.23 | 
CCCCCOc1c(CCC)cc(Cc2cnc(N)nc2N)cc1CCC [TCMDC-137287] | -6.135 | 
CS(=O)(=O)c1ccc(CCNCc2ccc(-c3cccc(-c4nc5ccccc5[nH]4)c3)cc2)cc1.O=C(O)C(F)(F)F [TCMDC-132558] | 87.75 | 
Oc1cc2ccccc2cc1CNC1CCCCC1 [TCMDC-131977] | -28.97 | 
CC(Cc1ccc(-c2nc3ccccc3[nH]2)cc1)NCC(O)c1cccc(C(F)(F)F)c1 (centres unmarked) [TCMDC-131524] | -16.53 | 
CCC(CCON1C(N)=NC(N)=NC1(C)C)c1ccc(Cl)cc1 (centres unmarked) [TCMDC-131710] | 30.1 | 
COc1ccc2nccc([C@@H](O)CN3CCC(NC(=O)c4ccc(CN5CCN(c6cccc(C)c6)CC5C)cc4)CC3)c2c1 (stereo partly drawn) [TCMDC-140999] | -29.97 | 
N#Cc1cccc(C(=O)N2CCOC(CCN3CCC(c4ccccc4)CC3)(c3ccc(Cl)c(Cl)c3)C2)c1 (centres unmarked) [TCMDC-135335] | 20.78 | 

Compound | % Inhibition [%] | % Inhibition (% Inhibition) [%]
COCCOCCOCCn1ccc2c3c(N)nc(N)nc3ccc21 [TCMDC-137974] | 22.53 | 
Cc1cc2c(cc1C(F)(F)F)N(C(=O)Nc1ccc(C(=O)NCCN3CCCC3)cc1)CC2 [TCMDC-139870] | 3.174 | 
O=C(/C=C/c1cccs1)NC1CCC(CN2CCC(c3c[nH]c4ccccc34)CC2)CC1 (centres unmarked) [TCMDC-139759] | 42.82 | 
CCCN(CCC)C(=O)c1cc(C(=O)N[C@@H](Cc2ccccc2)[C@H](O)CNC(C)(C)c2cccc(OC)c2)cc(N2CCCCS2(=O)=O)c1 [TCMDC-134674] | 75.74 | 
Clc1ccc(OCCC2CCN(CCCCCCN3CCCCC3)CC2)cc1Cl [TCMDC-138982] | 100.1 | 
CCCCCCCCCN1CC[C@@H](CCCc2ccnc3ccc(O)cc23)[C@@H](CC)C1 [TCMDC-131442] | 46.81 | 
CC(C)(C)c1ccc(NC(=O)c2ccc(CN3CCCN(CC4CCCCC4)CC3)cc2)cc1 [TCMDC-136428] | -70.52 | 
COc1ccc(OCC(=O)Nc2nc(-c3ccc(OC)cc3)c(C)s2)cc1 [TCMDC-124330] | 22.09 | 
Cc1nc(N)nc(N)c1-c1ccc(Cl)cc1 [TCMDC-138984] | -0.9845 | 
O=C(NCCCCN1CCCC2c3ccc(O)cc3CCC21)c1ccc(-c2ccccc2)cc1 (centres unmarked) [TCMDC-139084] |  | -62.82
O=S(=O)(Nc1ccc(-c2ccc(CN3CCCC3)cc2)cc1)c1cccc2cccnc12 [TCMDC-136475] | 27.58 | 
Cc1ccc(Oc2ccc(NC(=O)CNc3ccccc3N3CCCC3=O)cc2)cc1 [TCMDC-125245] | -23.96 | 
O=C(NCCNc1noc(-c2sccc2Br)n1)c1ccc(Cl)cc1 [TCMDC-134182] | 2.834 | 
O=C(/C=C/c1ccc(Cl)c(Cl)c1)NCCCCCN1CCCC(CNC(=O)Nc2ccc(Oc3ccccc3)cc2)C1 (centres unmarked) [TCMDC-139522] | 54.61 | 
Cn1cnc(CCNC(=O)c2ccc(-c3cccc(-c4nc5cc(C(F)(F)F)ccc5[nH]4)c3)cc2)c1 [TCMDC-132493] | 1.105 | 
CC[C@H]1CN2CC[C@H]1C[C@@H]2[C@H](O)c1ccnc2ccc(O)cc12 [TCMDC-132025] | 31.63 | 
O=C(NC1CCCCC1)N(Cc1cccc(-c2ccc(CNCCc3ccccc3)cc2)c1)C1CCN(Cc2ccccc2)CC1 [TCMDC-140629] | 110.5 | 
O=C1OC(c2ccccc2)(c2ccccn2)CN1C1CCN(Cc2cccn2-c2ccc(Cl)cc2)CC1 (centres unmarked) [TCMDC-134418] | 32.68 | 
O=C(c1ccc(O)c(-c2cc(Cl)cc(Cl)c2)c1)N1CCCC1 [TCMDC-140161] | -10.57 | 
O=C(NCCc1ccccc1)N(Cc1ccccc1-c1cccc(CNCCc2ccccc2)c1)C1CCN(Cc2ccccc2)CC1 [TCMDC-140610] | 46.01 | 
CC1(C)CC(=O)c2c(O)cc(OCc3ccncc3)cc2O1 [TCMDC-131348] | -21.15 | 
CN1C(C)(C)CC(NC(=O)c2ccc(-c3nc4cc(Cl)c(Cl)cc4[nH]3)cc2)CC1(C)C [TCMDC-139250] | 28.21 | 
N#Cc1ccc2c(c1)CN(CCC1CCC(NC(=O)c3cc4ccccc4cc3N)CC1)CC2 (centres unmarked) [TCMDC-139164] | 18.76 | 
CC(CCCCOCCc1ccccc1)NCC(O)c1cc(Cl)c(N)c(Cl)c1 (stereo not drawn) [TCMDC-132072] | 16.2 | 

Compound | % Inhibition [%] | % Inhibition (% Inhibition) [%]
O=c1cc(NCCCNCc2cc3ccccc3s2)[nH]c2ccccc12 [TCMDC-140234] | -96.03 | 
Cc1cc(N)nc2ccc(-c3ccc(CCN)cc3)cc12 [TCMDC-137786] | 103.4 | 
FC(F)(F)COc1ccc2ccccc2c1CCNCCCCNCCc1c(OCC(F)(F)F)ccc2ccccc12 [TCMDC-137317] | 103.9 | 
CCC(C)c1ccc(Nc2nc(C)cc(N(CC)CCCN3CCCCC3)n2)cc1 (stereo not drawn) [TCMDC-132456] | -18.05 | 
O=C(N[C@@H](Cc1ccccc1)[C@H](O)CNC1CCCCC1)c1cc(C2CCCC2)cc(N2CCCC2=O)c1 [TCMDC-138869] | 29.86 | 
Cc1ccc(NC(=O)NC2CCN(CCCCCNC(=O)/C=C/c3ccc(Cl)c(Cl)c3)CC2)cc1C [TCMDC-135708] | -56.47 | 
Fc1ccc2[nH]cc(CCN3CCC(CNCc4ccccc4)CC3)c2c1 [TCMDC-131984] | 53.36 | 
O=C(Nc1ccc(-c2nc3ccccc3[nH]2)cc1)c1ccc(S(=O)(=O)N2CCCCC2)cc1 [TCMDC-125834] | -22.63 | 
CCOc1cc(Cl)c(C(C)NC(=O)c2cccc(OC)c2)cc1OCC (stereo not drawn) [TCMDC-125450] | 81.4 | 
O=C(NC(=O)c1ccccc1)NC1CCN(c2ccnc3cc(Cl)ccc23)C1 (centres unmarked) [TCMDC-133403] | -14.2 | 
CN1CCC(c2csc3ccc(NC(=O)Nc4ccc(-c5ccncc5)c5ccccc45)cc23)CC1 [TCMDC-139229] | 21.21 | 
Cc1ccc(N2CCN(CCCCNC(=O)c3ccc(NC(=O)c4ccc(Cl)cc4)cc3)CC2)c(C)c1 [TCMDC-138507] | 8.523 | 
COc1ccc2nccc([C@@H](O)CN3CCC(NCCOc4ccc(F)cc4[N+](=O)[O-])CC3)c2c1 [TCMDC-140659] | -1.987 | 
CC(C)NC(=O)c1cccc(-c2ccc(OCCN3CCCC3c3cc4ccccc4[nH]3)cc2)c1 (stereo not drawn) [TCMDC-134385] | -6.463 | 
COc1cc(C2C(Oc3ccccc3)C(=O)N2Cc2ccc(F)cc2)cc(OC)c1OC (stereo not drawn) [TCMDC-125396] | 72.32 | 
O=C(Nc1ccc(-c2ccc(CN3CCNCC3)cc2)cc1)c1cccc(Cl)c1 [TCMDC-132590] | 87.95 | 
Cc1c(S(=O)(=O)Nc2ccc3ccn(CCN(C)C)c3c2)sc2ccc(Cl)cc12 [TCMDC-139126] | -31.84 | 
CN1CCC(NCc2ccc(-c3cccc(-c4nc5ccccc5[nH]4)c3)cc2)CC1 [TCMDC-132551] | 85.21 | 
O=C(/C=C/c1ccc(Cl)c(Cl)c1)NCCCCCCN1CCCN(C(=O)Nc2ccc(Cl)c(Cl)c2)CC1 [TCMDC-135933] | 52.33 | 
CC(CN1CCN(C)CC1)C(=O)Nc1ccc(-c2cccc(-c3nc4ccccc4[nH]3)c2)cc1 (centres unmarked) [TCMDC-137139] | 81.76 | 
CC(C)Oc1ccc2c(c1)OC(c1ccccc1)(C(F)(F)F)NC2=O (stereo not drawn) [TCMDC-123633] | 28.56 | 
CCOC(=O)c1ccc(NCc2ccccn2)cc1 [TCMDC-123821] | -4.555 | 
COc1cc2nc(N3CCC(CNC(=O)c4cccc5cc[nH]c45)CC3)nc(N)c2cc1OC [TCMDC-138184] | 101.1 | 
